The record followed here is ChEMBL document CHEMBL1961873, “Compounds: GSK PKIS; Assays: Nanosyn kinase panel” (2012).

Structures are written as SMILES.

In test [1] the target is Protein kinase C gamma type (Homo sapiens) (UniProt P05129). The note with it: at 1 µM.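 Also: each value is an averaged percent inhibition of the enzyme.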
Test [2] deals with T1, Protein kinase C iota type (Homo sapiens) (UniProt P41743).
T1 sequence (whole entry): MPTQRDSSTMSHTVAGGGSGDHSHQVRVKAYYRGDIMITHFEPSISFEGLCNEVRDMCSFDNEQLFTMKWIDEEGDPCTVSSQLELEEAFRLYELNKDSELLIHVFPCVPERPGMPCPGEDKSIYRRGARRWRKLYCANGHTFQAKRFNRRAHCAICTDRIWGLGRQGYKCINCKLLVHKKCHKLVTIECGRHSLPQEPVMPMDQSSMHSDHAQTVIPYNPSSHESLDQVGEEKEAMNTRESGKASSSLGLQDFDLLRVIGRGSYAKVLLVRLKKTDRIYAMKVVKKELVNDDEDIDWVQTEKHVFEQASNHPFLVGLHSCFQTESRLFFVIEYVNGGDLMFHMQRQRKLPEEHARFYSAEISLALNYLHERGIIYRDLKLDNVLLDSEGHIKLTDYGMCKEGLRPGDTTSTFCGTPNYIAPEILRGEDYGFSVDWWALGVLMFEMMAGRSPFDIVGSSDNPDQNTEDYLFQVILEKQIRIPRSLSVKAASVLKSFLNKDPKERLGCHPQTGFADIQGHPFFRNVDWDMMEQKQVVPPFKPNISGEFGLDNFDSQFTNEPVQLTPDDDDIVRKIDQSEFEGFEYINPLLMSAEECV
The note with it: at 0.1 µM.

In test [3] the target is T1, Protein kinase C iota type (Homo sapiens). The note with it: at 1 µM.
Test [4] addresses Protein kinase C theta type (Homo sapiens) (UniProt Q04759). The note with it: at 0.1 µM.
The target is the same in test [5]. The note with it: at 1 µM.
Test [6] has as its target Protein kinase C beta type (Homo sapiens) (UniProt P05771). The note with it: at 0.1 µM.
For test [7] the target is unchanged. Conditions: at 1 µM.
For test [8], the target named is T2, Serine/threonine-protein kinase D1 (Homo sapiens) (UniProt Q15139).
T2 sequence (whole entry): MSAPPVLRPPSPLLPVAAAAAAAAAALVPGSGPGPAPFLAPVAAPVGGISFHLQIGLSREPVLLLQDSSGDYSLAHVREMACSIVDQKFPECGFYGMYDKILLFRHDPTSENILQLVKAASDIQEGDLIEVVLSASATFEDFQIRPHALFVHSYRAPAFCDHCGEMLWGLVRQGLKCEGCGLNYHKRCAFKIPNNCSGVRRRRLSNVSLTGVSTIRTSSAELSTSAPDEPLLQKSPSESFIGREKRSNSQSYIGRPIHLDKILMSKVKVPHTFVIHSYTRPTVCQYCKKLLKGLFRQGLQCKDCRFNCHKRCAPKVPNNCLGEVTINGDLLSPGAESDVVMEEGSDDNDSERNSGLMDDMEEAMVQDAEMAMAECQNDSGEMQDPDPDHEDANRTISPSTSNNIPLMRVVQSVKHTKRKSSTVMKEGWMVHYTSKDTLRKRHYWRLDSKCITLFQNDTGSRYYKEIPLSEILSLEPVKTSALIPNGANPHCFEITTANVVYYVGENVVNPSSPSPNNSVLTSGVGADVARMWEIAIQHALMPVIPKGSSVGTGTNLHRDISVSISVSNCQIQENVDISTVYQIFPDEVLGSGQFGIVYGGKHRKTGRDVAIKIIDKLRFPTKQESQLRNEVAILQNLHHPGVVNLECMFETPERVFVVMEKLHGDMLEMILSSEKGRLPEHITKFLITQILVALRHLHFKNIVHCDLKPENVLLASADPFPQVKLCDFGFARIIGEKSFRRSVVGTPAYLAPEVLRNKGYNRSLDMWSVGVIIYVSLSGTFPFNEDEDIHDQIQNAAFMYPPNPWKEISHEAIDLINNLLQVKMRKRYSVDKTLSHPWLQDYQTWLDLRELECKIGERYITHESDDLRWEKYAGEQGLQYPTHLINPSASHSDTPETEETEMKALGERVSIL
Conditions: at 0.1 µM.

Test [9] addresses T2, Serine/threonine-protein kinase D1 (Homo sapiens). Conditions: at 1 µM.
The target in test [10] is T3, Serine/threonine-protein kinase D2 (Homo sapiens) (UniProt Q9BZL6).
T3 sequence (whole entry): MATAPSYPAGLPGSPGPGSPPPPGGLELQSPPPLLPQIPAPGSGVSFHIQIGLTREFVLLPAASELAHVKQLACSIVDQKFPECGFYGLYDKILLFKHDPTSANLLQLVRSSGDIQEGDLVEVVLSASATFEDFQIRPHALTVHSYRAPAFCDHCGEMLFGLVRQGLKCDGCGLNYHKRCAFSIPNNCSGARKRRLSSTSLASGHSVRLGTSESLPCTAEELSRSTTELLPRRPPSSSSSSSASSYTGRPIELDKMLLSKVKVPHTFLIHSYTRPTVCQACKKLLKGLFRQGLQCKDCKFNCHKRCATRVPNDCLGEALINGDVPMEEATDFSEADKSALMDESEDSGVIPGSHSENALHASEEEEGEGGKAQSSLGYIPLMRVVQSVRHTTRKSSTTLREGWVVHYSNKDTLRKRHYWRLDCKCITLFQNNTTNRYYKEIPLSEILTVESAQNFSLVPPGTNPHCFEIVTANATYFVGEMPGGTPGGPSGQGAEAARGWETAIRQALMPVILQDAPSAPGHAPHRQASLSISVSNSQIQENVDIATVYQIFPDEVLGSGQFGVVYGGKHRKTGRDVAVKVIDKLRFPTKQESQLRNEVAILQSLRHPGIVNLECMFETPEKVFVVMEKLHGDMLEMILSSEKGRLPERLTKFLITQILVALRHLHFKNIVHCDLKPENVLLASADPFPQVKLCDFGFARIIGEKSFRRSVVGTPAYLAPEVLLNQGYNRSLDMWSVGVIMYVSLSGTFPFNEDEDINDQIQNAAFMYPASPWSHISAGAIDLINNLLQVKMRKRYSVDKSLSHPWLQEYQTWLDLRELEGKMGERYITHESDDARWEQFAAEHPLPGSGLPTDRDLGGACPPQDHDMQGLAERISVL
Conditions: at 0.1 µM.

Test [11] deals with T3, Serine/threonine-protein kinase D2 (Homo sapiens). The note with it: at 1 µM.
The target in test [12] is T4, Serine/threonine-protein kinase D3 (Homo sapiens) (UniProt O94806).
T4 sequence (whole entry): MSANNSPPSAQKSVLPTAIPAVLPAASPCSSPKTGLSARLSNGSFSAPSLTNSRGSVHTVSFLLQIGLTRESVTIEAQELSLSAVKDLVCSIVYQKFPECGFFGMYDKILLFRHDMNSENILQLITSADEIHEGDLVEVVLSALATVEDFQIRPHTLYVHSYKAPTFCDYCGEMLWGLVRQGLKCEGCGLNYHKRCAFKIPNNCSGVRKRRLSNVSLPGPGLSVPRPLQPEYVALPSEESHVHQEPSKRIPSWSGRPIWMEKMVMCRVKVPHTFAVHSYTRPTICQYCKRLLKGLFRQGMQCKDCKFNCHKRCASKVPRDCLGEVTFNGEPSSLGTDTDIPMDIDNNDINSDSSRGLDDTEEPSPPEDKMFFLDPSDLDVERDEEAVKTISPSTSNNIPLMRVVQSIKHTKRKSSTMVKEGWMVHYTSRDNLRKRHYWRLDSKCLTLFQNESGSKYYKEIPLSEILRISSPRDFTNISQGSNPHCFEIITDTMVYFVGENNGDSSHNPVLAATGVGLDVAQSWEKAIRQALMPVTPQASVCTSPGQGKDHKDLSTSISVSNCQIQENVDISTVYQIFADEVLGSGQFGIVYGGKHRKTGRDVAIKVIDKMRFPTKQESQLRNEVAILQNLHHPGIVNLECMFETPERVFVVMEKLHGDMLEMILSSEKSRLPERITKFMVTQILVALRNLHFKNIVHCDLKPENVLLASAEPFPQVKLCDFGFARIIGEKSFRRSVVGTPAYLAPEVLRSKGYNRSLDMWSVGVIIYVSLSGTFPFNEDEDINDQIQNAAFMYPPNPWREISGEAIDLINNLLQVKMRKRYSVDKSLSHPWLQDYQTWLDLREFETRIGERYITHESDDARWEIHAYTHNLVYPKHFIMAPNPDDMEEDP
The note with it: at 0.1 µM.

Test [13] concerns the target T4, Serine/threonine-protein kinase D3 (Homo sapiens). The note with it: at 1 µM.
Test [14] deals with T5, cGMP-dependent protein kinase 1 (Homo sapiens) (UniProt Q13976).
T5 sequence (whole entry): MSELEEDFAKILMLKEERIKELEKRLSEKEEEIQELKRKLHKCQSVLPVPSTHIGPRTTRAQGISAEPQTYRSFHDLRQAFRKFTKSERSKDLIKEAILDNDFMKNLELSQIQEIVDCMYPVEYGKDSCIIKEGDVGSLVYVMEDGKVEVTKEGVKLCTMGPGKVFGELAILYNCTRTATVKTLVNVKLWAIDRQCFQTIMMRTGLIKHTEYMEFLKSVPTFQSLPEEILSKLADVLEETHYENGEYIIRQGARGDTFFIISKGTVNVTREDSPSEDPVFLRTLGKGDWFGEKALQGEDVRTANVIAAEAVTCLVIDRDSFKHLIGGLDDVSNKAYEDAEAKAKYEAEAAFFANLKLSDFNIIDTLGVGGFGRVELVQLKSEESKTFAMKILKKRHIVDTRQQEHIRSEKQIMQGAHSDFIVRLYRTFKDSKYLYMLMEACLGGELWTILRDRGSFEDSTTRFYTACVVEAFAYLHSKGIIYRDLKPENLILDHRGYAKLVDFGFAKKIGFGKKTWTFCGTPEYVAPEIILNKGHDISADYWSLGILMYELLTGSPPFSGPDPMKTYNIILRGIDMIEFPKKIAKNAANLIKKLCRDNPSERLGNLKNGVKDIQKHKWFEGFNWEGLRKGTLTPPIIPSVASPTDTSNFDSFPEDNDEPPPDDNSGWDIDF
Conditions: at 0.1 µM.

Test [15] has as its target T5, cGMP-dependent protein kinase 1 (Homo sapiens). Conditions: at 1 µM.
The target of test [16] is T6, cGMP-dependent protein kinase 2 (Homo sapiens) (UniProt Q13237).
T6 sequence (whole entry): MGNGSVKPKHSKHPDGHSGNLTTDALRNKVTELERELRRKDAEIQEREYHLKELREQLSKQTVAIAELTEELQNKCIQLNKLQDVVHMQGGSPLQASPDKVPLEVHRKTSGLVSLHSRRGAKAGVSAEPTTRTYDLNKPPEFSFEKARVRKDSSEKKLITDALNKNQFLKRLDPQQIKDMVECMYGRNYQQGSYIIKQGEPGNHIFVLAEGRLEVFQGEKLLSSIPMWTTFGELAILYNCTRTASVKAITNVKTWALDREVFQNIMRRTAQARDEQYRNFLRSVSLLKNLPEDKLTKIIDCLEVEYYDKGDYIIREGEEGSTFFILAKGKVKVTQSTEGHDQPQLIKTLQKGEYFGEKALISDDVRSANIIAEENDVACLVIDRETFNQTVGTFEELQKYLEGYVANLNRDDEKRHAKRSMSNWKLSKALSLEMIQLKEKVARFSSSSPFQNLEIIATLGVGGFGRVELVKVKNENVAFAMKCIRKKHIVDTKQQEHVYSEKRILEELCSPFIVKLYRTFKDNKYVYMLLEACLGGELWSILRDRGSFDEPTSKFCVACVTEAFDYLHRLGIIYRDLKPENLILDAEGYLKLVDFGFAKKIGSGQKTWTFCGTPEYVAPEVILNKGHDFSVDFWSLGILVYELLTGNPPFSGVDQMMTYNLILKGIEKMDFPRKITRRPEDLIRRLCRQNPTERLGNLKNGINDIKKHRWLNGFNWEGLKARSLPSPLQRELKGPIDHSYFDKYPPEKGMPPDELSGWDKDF
The note with it: at 0.1 µM.

The target in test [17] is T6, cGMP-dependent protein kinase 2 (Homo sapiens). Conditions: at 1 µM.
For test [18], the target named is T7, cAMP-dependent protein kinase catalytic subunit PRKX (Homo sapiens) (UniProt P51817).
T7 sequence (whole entry): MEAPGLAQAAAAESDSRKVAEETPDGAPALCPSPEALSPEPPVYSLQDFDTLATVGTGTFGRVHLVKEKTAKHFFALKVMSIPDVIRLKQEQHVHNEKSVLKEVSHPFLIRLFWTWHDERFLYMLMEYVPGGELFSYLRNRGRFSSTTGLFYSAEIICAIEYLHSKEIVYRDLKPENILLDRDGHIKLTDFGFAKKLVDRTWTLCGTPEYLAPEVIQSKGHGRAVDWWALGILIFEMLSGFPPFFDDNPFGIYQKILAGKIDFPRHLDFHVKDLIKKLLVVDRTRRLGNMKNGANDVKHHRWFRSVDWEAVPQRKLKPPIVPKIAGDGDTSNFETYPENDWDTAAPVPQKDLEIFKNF
The note with it: at 0.1 µM.

In test [19] the target is T7, cAMP-dependent protein kinase catalytic subunit PRKX (Homo sapiens). The note with it: at 1 µM.
For test [20], the target named is Rho-associated protein kinase 1 (Homo sapiens) (UniProt Q13464). The note with it: at 0.1 µM.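 Also: values are mean percent inhibition of ROCK1.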
Rho-associated protein kinase 1 (Homo sapiens), sequence (Q13464 2-1354 limits assumed): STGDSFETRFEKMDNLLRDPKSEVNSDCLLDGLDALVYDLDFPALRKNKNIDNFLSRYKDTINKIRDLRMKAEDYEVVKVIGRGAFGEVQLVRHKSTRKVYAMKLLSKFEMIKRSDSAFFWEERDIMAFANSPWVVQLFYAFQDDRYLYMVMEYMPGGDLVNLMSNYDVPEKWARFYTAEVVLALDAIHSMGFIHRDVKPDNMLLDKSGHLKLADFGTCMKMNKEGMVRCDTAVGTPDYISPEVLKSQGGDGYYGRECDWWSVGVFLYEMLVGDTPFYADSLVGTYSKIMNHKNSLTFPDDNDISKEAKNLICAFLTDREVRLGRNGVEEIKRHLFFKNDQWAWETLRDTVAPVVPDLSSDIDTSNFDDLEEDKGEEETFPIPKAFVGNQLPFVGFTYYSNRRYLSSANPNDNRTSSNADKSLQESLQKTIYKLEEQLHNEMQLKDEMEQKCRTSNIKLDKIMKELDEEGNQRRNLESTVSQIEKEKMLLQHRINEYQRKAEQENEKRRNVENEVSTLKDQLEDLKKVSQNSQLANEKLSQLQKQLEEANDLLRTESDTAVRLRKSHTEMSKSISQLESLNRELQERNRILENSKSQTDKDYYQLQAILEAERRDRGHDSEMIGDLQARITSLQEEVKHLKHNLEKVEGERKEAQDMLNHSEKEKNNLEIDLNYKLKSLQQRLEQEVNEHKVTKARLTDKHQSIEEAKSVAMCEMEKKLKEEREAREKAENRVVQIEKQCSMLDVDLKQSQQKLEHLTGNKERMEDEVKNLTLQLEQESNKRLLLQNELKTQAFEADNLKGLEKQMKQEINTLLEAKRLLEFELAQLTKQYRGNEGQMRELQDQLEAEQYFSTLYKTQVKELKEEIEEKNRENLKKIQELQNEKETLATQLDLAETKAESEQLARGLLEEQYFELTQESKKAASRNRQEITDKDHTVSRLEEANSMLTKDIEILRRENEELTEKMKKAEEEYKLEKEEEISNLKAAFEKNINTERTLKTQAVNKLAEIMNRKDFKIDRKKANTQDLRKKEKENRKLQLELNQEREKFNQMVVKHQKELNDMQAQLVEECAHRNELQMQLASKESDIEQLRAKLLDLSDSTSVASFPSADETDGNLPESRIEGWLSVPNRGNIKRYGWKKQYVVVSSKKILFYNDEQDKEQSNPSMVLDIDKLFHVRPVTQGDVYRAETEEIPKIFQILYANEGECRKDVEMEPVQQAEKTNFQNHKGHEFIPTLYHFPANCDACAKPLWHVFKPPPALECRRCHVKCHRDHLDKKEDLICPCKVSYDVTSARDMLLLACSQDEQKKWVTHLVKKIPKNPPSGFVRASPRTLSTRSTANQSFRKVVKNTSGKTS

Protein kinase C theta type (Homo sapiens), sequence (Q04759 whole entry, looked up): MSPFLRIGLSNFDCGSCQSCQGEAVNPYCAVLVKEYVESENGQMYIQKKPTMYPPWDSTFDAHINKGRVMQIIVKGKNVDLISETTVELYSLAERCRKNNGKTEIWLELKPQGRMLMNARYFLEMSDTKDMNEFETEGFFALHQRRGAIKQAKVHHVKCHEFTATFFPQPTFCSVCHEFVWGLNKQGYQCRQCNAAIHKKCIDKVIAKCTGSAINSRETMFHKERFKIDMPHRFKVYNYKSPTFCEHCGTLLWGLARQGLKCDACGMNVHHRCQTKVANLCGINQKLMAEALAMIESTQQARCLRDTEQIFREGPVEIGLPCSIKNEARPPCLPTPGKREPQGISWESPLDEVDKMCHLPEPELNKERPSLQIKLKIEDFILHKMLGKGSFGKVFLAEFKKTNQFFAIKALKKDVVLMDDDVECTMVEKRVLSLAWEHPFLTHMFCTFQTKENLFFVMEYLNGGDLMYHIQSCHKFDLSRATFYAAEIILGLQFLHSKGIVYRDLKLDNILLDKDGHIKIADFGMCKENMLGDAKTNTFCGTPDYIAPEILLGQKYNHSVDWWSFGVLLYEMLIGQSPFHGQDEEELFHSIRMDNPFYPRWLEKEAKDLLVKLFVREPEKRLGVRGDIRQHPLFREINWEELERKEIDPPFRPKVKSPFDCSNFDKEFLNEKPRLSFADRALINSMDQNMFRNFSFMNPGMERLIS
Protein kinase C beta type (Homo sapiens), sequence (P05771 2-671 limits assumed): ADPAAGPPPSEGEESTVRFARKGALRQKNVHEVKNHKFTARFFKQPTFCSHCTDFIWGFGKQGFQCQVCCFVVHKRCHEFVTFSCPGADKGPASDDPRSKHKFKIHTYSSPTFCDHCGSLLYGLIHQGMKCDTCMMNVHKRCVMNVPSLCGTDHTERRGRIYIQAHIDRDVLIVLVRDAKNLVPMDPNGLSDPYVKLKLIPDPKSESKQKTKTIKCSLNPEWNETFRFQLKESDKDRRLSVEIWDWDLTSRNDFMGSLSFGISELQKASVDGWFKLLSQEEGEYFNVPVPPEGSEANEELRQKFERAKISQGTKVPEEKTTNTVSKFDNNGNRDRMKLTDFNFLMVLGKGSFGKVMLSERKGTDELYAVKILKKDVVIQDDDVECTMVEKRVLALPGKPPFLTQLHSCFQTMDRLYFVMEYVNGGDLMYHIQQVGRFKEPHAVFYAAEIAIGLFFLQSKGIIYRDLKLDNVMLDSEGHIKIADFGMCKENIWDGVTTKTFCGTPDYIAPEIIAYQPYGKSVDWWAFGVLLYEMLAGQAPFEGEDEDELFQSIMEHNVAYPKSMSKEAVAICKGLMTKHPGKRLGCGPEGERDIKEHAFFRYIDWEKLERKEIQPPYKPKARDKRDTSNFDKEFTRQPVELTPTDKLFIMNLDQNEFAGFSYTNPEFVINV

For `N#Cc1ccc2c(-c3ccnc(NC4CC4)n3)c(-c3ccc(F)cc3)nn2c1`, the inhibition (usually the change of the read-out against control, counted positive when it falls) in test [1] came out at 1.83%; in [2] it was 0.18%; in test [3] it was 0.6%; in test [4], 1.35%; in test [5] it was 1.42%; in test [6] it was 1.33%. For the same compound, the inhibition in [7] came to 4.8%; in test [8] it was 5.97%; in test [9], 40%; in test [10] it was 5.96%; in test [11] it was 44.2%; in [12], 6.5%. The inhibition is 41.7% in test [13]; 1.2% in [14]; -0.35% in test [15]; 0.69% in [16]; -1.36% in [17]; 1.65% in test [18]. The inhibition in [19] amounted to 0.23%; in [20] it was 0.62%.
For the compound `COc1cccc(Nc2nccc(-c3cnn4ncccc34)n2)c1`, the inhibition was 9.31% in test [1]; -1.42% in [2]; -1.07% in test [3]; 0.2% in [4]; 4.75% in [5]; 0.37% in test [6]. In addition, the inhibition came to 7.43% in test [7]; 4.01% in test [8]; 38.2% in test [9]; 2.78% in test [10]; 37.4% in [11]; 4.36% in test [12]. For the same compound, the inhibition in [13] was 41.4%; in test [14], 5.54%; in test [15], 37.6%; in [16], 1.94%; in test [17], 14.5%; in test [18], -0.56%. Besides, the results for the inhibition in [19] and in test [20] were -0.01% and -0.95%, respectively.
